# Source: PubChem BioAssay (NCI)
# This is part of a sample that, as a whole, favours compounds with a hit. Of some 79,000 tested, about 15% had one in any assay. Unmarked numbers belong to inactive results. Calls of active or inactive are those of the source. Cut-off read from the data, not from the text of the source: active = growth inhibition above about 70%; inactive = the rest.
# What was measured:
# [1] = NCI Yeast Anticancer Drug Screen. Data for the rad50 strain (AID 155);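 note: 0% = growth of vehicle-only cultures of the same strain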; settings: S. cerevisiae rad50 strain growth inhibition, active compounds read high
# In short: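 Compounds were tested on a yeast strain with an engineered DNA damage repair alteration; the reported value is growth inhibition normalised to vehicle treatment.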
# [2] = NCI Yeast Anticancer Drug Screen. Data for the mec2-1 strain (AID 157); settings: S. cerevisiae mec2-1 strain, active compounds read high
# In short: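 Mutant yeast (mec2-1) grown with compound; growth inhibition relative to vehicle control reported.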
# [3] = NCI Yeast Anticancer Drug Screen. Data for the sgs1 mgt1 strain (AID 161);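 note: 0% = growth of cultures given vehicle only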; settings: S. cerevisiae sgs1 mgt1 strain, active compounds read high
# In short: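 Compounds are added to genetically altered yeast, and growth is compared with cultures given vehicle alone to give percent inhibition.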
# [4] = NCI Yeast Anticancer Drug Screen. Data for the cln2 rad14 strain (AID 165);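 note: 0% = growth equal to vehicle treated cultures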; settings: S. cerevisiae cln2 rad14 strain, active compounds read high
# In short: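 Readout is yeast growth inhibition versus vehicle-treated controls, using a strain with cln2 and rad14 alterations exposed to compound.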
# [5] = NCI Yeast Anticancer Drug Screen. Data for the bub3 strain (AID 167); settings: S. cerevisiae bub3 mutant strain, active compounds read high
# In short: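 Growth of a checkpoint-deficient yeast mutant is measured after compound exposure. Values represent inhibition relative to vehicle.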
# [6] = NCI Yeast Anticancer Drug Screen. Data for the mlh1 rad18 strain (AID 175); settings: S. cerevisiae mlh1 rad18 strain growth inhibition, active compounds read high
# In short: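 Genetically defined yeast (DNA repair-deficient) exposed to compounds; growth inhibition determined relative to vehicle.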
# [7] = at 5.0 µM (retest, dose inferred, filed as 0.5)
# [8] = at 50.0 µM (retest, dose inferred, filed as 5.0)
Structure (SMILES),"growth inhibition [1, 7]","growth inhibition [1, 8]",growth inhibition ([1]; at 50.0 µM),"growth inhibition [2, 7]","growth inhibition [2, 8]",growth inhibition ([2]; at 50.0 µM),"growth inhibition [3, 7]","growth inhibition [3, 8]",growth inhibition ([3]; at 50.0 µM),"growth inhibition [4, 7] [%]","growth inhibition [4, 8]",growth inhibition ([4]; at 50.0 µM),"growth inhibition [5, 7]","growth inhibition [5, 8]",growth inhibition ([5]; at 50.0 µM),"growth inhibition [6, 7]","growth inhibition [6, 8]",growth inhibition ([6]; at 50.0 µM)
O=C(Cc1csc2[n+]1C(=O)/C(=C/c1cccc([N+](=O)[O-])c1)S2)Nc1ccccc1,-5%,-3%,41.3%,-16%,-5%,44.2%,-8%,11%,24%,-24,-17%,37.5%,-5%,17%,10.8%,-3%,-9%,33.9%
CN(C)NC(=S)C(F)(F)F,-1%,87% (active),95.5% (active),1%,79% (active),56.7%,0%,84% (active),97.8% (active),-4,85% (active),44%,0%,85% (active),37.6%,-2%,79% (active),77% (active)
CC(CCC(=O)O)[C@H]1CCC2[C@@H]3CC(O)[C@@H]4CC(O)CC[C@]4(C)C3CC[C@@]21C (some centres not stated),-5%,44%,75.4% (active),-10%,58%,74.5% (active),5%,64%,77.3% (active),14,70% (active),76.2% (active),-6%,84% (active),50.5%,-8%,71% (active),67.7%
C=C(C)/C([O-])=N/[N+](C)(C)CC(O)CCCCCCCCCCCC (configuration not stated),34%,98% (active),91.7% (active),32%,99% (active),91.5% (active),60%,99% (active),92.2% (active),57,99% (active),90.3% (active),67%,99% (active),91.5% (active),31%,98% (active),90.2% (active)
CCCCOC(=O)C(C)OC(=O)NNc1ccccc1 (configuration not stated),10%,51%,48.2%,0%,12%,36%,1%,39%,36%,7,34%,36.7%,9%,88% (active),99% (active),6%,87% (active),67%
Clc1cc2c(c3ncccc13)OCN(Cc1ccccc1)C2,16%,76% (active),99.2% (active),1%,33%,99.5% (active),14%,98% (active),99.5% (active),9,98% (active),99.2% (active),-3%,99% (active),99.4% (active),23%,99% (active),99.3% (active)
CC(=O)Nc1ccc(N=Cc2cc(Cl)cc(Cl)c2O)cc1,82% (active),99% (active),80.2% (active),90% (active),99% (active),73.5% (active),97% (active),95% (active),89.3% (active),54,94% (active),53%,97% (active),97% (active),81.7% (active),80% (active),99% (active),65.8%
CCN(CC)CCCCCCNc1cc(C)cc2ccc(C)nc12,8%,59%,65.8%,0%,22%,45.7%,11%,58%,39.1%,0,36%,8.2%,7%,62%,79.7% (active),21%,40%,47.5%
c1ccc2c(c1)Nc1ccc3ccccc3c1S2,3%,-1%,47.8%,-50%,3%,15.2%,-1%,13%,41.5%,4,-12%,-39.9%,30%,3%,48.6%,3%,13%,66.5%
O=C1CC(c2ccccc2Cl)C(c2ccccc2Cl)C1 (configuration not stated),-2%,97% (active),97.5% (active),-6%,98% (active),96% (active),-7%,96% (active),96.7% (active),-2,97% (active),95.5% (active),0%,97% (active),97.2% (active),-2%,96% (active),97.2% (active)
CN(C)N=Nc1ccc(NC(N)=O)cc1,33%,78% (active),43.8%,16%,43%,65.3%,38%,45%,12.6%,38,51%,23.3%,42%,50%,67.7%,25%,58%,81.2% (active)
CCCN(CCC)Cc1cc2c(cc1O)CC[C@@H]1[C@@H]2CC[C@]2(C)C(=O)CC[C@@H]12,98% (active),87% (active),84% (active),100% (active),89% (active),51.8%,100% (active),62%,80.1% (active),52,20%,60.9%,99% (active),89% (active),37.5%,99% (active),94% (active),65.2%
COC(=O)c1nc(=S)[nH]c(C(=O)OC)c1C(=O)c1ccc([N+](=O)[O-])cc1,5%,84% (active),96.8% (active),-8%,64%,49.4%,-5%,80% (active),96.5% (active),2,70% (active),31.1%,5%,93% (active),61.1%,-2%,93% (active),91% (active)
O=C1c2ccccc2C(=O)c2c(OCCOCCO)cccc21,6%,70% (active),86.2% (active),3%,18%,23.9%,2%,31%,18%,-3,21%,24.6%,-6%,17%,37.6%,1%,65%,39.6%
COc1ccc(/C=N/NC(=O)c2ccco2)cc1OC,-5%,0%,63.5%,-5%,-15%,73.2% (active),-3%,5%,23.8%,-21,-20%,19.1%,-7%,-13%,56.2%,-6%,-14%,35.8%
COc1ccc(-c2c(C(=O)O)[nH]c3ccccc23)cc1,38%,90% (active),96.8% (active),12%,87% (active),97.5% (active),35%,98% (active),97.5% (active),25,88% (active),98.5% (active),58%,98% (active),96.2% (active),65%,97% (active),99% (active)
O=C(CCl)N(Cc1ccccc1)Cc1ccccc1,-2%,92% (active),84% (active),-1%,95% (active),92.1% (active),-8%,94% (active),89.5% (active),2,84% (active),42.5%,6%,92% (active),85% (active),-1%,92% (active),78.6% (active)
CC(C)CC(C(=O)SCC(C)N1CCCC1)c1ccccc1 (configuration not stated),0%,35%,48%,8%,33%,36.1%,26%,56%,49.6%,12,43%,71.4% (active),15%,59%,51.8%,11%,37%,59.2%
CCCCCCOC(=O)Nc1ccc(S(=O)(=O)N2CCCCC2)cc1,-7%,47%,35.5%,-9%,56%,28.1%,7%,66%,50.5%,-87,44%,7.35%,-10%,41%,73.8% (active),-1%,46%,52.5%
